Each structure is given as a SMILES string. Calls of active or inactive are those of the source. How the source made its calls: active means hit-call score of the fitted dose curve at least 0.9, where 1 is the maximum; inactive means score below 0.9.

Read-out in the test: CYP3A5 (gene 1577)
The experiment in a line: LTEA_HepaRG_CYP3A5: Life Technologies and Expression Analysis (LTEA) Assay for CYP3A5 using HepaRG (AID 2283493). The conditions noted are these: mRNA level, 48 h; actives raise or lower the signal. Here is the method: LTEA_HepaRG is a cell based, multiplexed-readout assay that uses HepaRG, a human liver cell line, with measurements taken at 48 hours after chemical dosing on a 96-well plate.LTEA_HepaRG_CYP3A5 is one of 102 assay component(s) measured in the LTEA HepaRG cell culture assay. It is a marker of NR mediated metabolism.Data from the assay component LTEA_HepaRG_CYP3A5 was analyzed into 1 endpoint. This assay endpoint, LTEA_HepaRG_CYP3A5, was analyzed with bidirectional fitting relative to DMSO as the negative control and baseline of activity. Using a type of inducible reporter, measures of mRNA induction for gain or loss-of-signal activity can be used to understand regulation of transcription factor activity. To generalize the intended target to other relatable targets, this assay endpoint is annotated to the cyp intended target family, where the subfamily is xenobiotic metabolism.
A total of 1060 chemcials from the ToxCast library were tested in eight-point concentration-response experiments. Cell culture and cytotoxicity assays were conducted at Thermo Fisher Scientific's Custom Services facility (Madison, WI). A single lot of human HepaRG cells (Thermo Fisher Scientific, Frederick, MD) was used for the cell culture experiments. 96-well format collagen type I coated plates of human HepaRG cells were prepared using established methods. Briefly, cryopreserved HepaRG cells were thawed, plated at a density of approximately 100,000 cells/well in HepaRG Thaw, Plate, and General Purpose media (HPRG770, Thermo Fisher Scientific), and incubated for 48 hours. 0.5% DMSO was selected as vehicle control to balance the requisite need of DMSO in HepaRG cultures to maintain differentiation (for example, baseline metabolism, proportions of hepatocytes vs. cholangiocytes), while enabling further hepatic receptor pathway activation (for example, PXR and CAR) in response to chemical exposure. 48 hours after plating, the culture medium was replaced with HepaRG Serum-Free Incudtion Media. Cells were exposed to each test chemical in duplicate and maintained in CO2 incubators for another 48 hours. Chemical plates were thawed to room temperature and 200x concentrations of treatment groups were prepared. 8-point conentration-reponse curves were made with the highest exposure at 100 uM, followed by half-log dilutions, all in 0.5% DMSO. Each test plate contained variouse controls, induction positive controls (1mM phenobarbital), cytotoxicity positive controls ([…] aflatoxin B1), vehicle controls (0.5% DMSO), and total lysis controls (0.5% DMSO). Cell morphology images were taken using an Essen IncuCyte FLR automated microscope, with six 96-well plates imaged in about 24 minutes. Images were captured and exported and JPEG files. Spent culture media was transfered to black-well plates for the LDH assay, and remaining media was sorted at -80 C for later use. Cells were treated with RLT buffer and frozen until shipped for gene expression analysis. Total RNA was isolated from the cell suspension in 75 uL of Buffer RLT (Qiagen, Germantown, MD 20874) by Quintiles/Expression Analysis (Durham, NC) using a custom isolation procedure. Total RNA from each plate well was transferred to a preamplification plate. Fluidigm's 96.96 Dynamic ArrayTM (Fluidigm, Amsterdam, the Netherlands) technology was used for gene expression analyses by quantitative reverse transcription polymerase chain reaction (qRT-PCR, performed by Quintiles/Expression Analysis, Durham, NC)89. Standard TaqManTM Assays (Applied Biosystems/ThermoFisher Scientific, Foster City, CA) were used to assess the expression of 93 genes selected based on their selectivity and sensitivity to important hepatic receptors known to be modulated by environmental chemicals; importance in human hepatocyte functionality; and hepatotoxicity. […]
As to `Cc1occc1C(=O)Nc1ccc(C(=O)N2CCC(F)(F)/C(=C\C(=O)N3CCC(N4CCCCC4)CC3)c3ccccc32)cc1`, the compound was classed as inactive. With `O=C(O)c1ccccc1-n1cc(C(=O)O)c(=O)c2cc(Nc3c(F)cc(F)cc3Cl)c(Cl)cc21`, the compound was classed as inactive.

As for `O=C(O)Cn1c(=O)n(Cc2ccc(Br)cc2F)c(=O)c2ccc(Cl)cc21`, the compound was classed as inactive. On the same count and under the same terms, the value for `OCCO` was “inactive”; that for `O=C1CCC(C2CCCCC2)CC1` was “inactive”. Same read-out and setting: for `Cc1cn([C@H]2C[C@H](N=[N+]=[N-])[C@@H](CO)O2)c(=O)[nH]c1=O` the value was “inactive”. Still for that read-out and setting: the value for `CCOC(=O)O[C@H](C)OC(=O)c1ccc2c(c1)cc(C(=O)NC1CCN(C(C)C)CC1)n2Cc1cc(-c2ccc(Cl)s2)on1` was “inactive”; that for `COc1cc(C(=O)NC2CCN(C)CC2)ccc1Nc1ncc2c(n1)N(C1CCCC1)CC(F)(F)C(=O)N2C` was “inactive”. As a reminder, the AC50 is the concentration giving half of the maximal activity seen. In the case of `CN1C(=O)N(c2ccccc2Br)Cc2cnc(Nc3ccc4c(c3)OCC(CO)O4)nc21` (stereo not given), the AC50 was 82.1 µM (active). Take `Clc1ccccc1C(c1ccccc1)(c1ccccc1)n1ccnc1`: the compound was called inactive.

As for `CN1C(=O)CC[C@H]1c1cccnc1`, the compound was classed as inactive. Same read-out and setting: for `O=C1O[C@H]([C@@H](O)CO)C(O)=C1O` the value was “inactive”; for `CC(C)(O)c1ccc(CNC(=O)c2cccnc2Oc2ccc3nonc3c2)cc1`, “inactive”; for `c1ccc(C[n+]2cccc3ccccc32)cc1`, “inactive”. As to `CCCCCCCCOC(=O)c1cc(O)c(O)c(O)c1`, the result was inactive. On the same count and under the same terms, the value for `CCCCCCCCCCCO` was “inactive”; that for `Cc1oc2c(NC(=O)c3c(Cl)cccc3Cl)cccc2c1C(C)(C)O` was “inactive”. In the case of `NCc1cccc(C2CCN(C(=O)c3ccc(C#Cc4ccccc4F)o3)CC2)c1`, the AC50 is 81.1 µM (active). Consider `Cc1cc(F)ccc1-c1cc(N2CC[C@@H](O)[C@H]2CO)ncc1N(C)C(=O)C(C)(C)c1cc(C(F)(F)F)cc(C(F)(F)F)c1`, for which the outcome was inactive. `CC/C(=C(/CC)c1ccc(O)cc1)c1ccc(O)cc1`: the AC50 is 50 µM (active). `Oc1ccc2ccccc2c1`: the compound was classed as inactive.

Regarding `O=C=NCCCCCCN=C=O`, the result was inactive. Take `O=C(O)Cc1cc(I)c(Oc2ccc(O)c(I)c2)c(I)c1`: the AC50 was 0.0881 µM (active).

Regarding `CC(=O)N1CCN(c2ccc(OC[C@H]3CO[C@](Cn4ccnc4)(c4ccc(Cl)cc4Cl)O3)cc2)CC1`, the AC50 was 50 µM (active). Take `CC(C)(c1cc(Br)c(O)c(Br)c1)c1cc(Br)c(O)c(Br)c1`: the result was inactive. On the same count and under the same terms, the value for `O=c1[nH]sc2ccccc12` was “inactive”; that for `NC(=O)c1nc(-c2cccc(-c3cc(F)ccc3OCC(F)(F)C(F)(F)F)c2)n[nH]1` was “inactive”; that for `CCN(Cc1cccc(S(=O)(=O)O)c1)c1ccc(C(=C2C=CC(=[N+](CC)Cc3cccc(S(=O)(=O)O)c3)C=C2)c2ccccc2S(=O)(=O)[O-])cc1` was “inactive”. On the same count and under the same terms, the value for `c1ccc2n[nH]nc2c1` was “inactive”; that for `O=c1c(-c2ccc(O)cc2)coc2cc(O)cc(O)c12` was “inactive”. As for `O=C(O)c1ccccc1C(=O)OCc1ccccc1`, the compound was called inactive.

`O=CCCCC=O`: the outcome was inactive.

`CC(C)(C)c1csc(-c2cc3cc(OCc4ccccc4CC(=O)O)ccc3o2)n1`: the AC50 is 81.3 µM (active). The same measure, in the same setting: for `CC1(C)NC(=O)N(c2ccc([N+](=O)[O-])c(C(F)(F)F)c2)C1=O` the value was 32.3 µM (active).

Turning to `COc1ccc2cc(S(=O)(=O)N[C@H](CC(=O)N[C@H](Cc3ccc(CN4[C@H](C)CCC[C@@H]4C)cc3)C(=O)N(C)C(C)C)c3ccc4c(c3)OCO4)ccc2c1`, the AC50 is 22.1 µM (active).

Turning to `O=C1c2ccccc2C(=O)N1CCc1noc(-c2ccc(CN3CCCCCC3)s2)n1`, the outcome was inactive. With `CCCCCCCCCC(=O)O`, the outcome was inactive. As for `Cc1c2ccccc2c(C)c2c1ccc1ccccc12`, the AC50 is 11.9 µM (active). Still for that read-out and setting: for `CCN(CC)C(=O)c1cc(S(=O)(=O)Cc2ccccc2)c(N2CCC(c3ccccc3)CC2)cc1N(CC)CCN(C)C` the value was 32.2 µM (active). Still for that read-out and setting: for `OC12N=C(c3ccccc3)SC1Cc1cc(Cl)ccc12` (stereo not given) the value was 8.12 µM (active).

For the origin of these results see PubChem BioAssay (EPA / NIEHS).
